The values below come from PubChem BioAssay (EPA / NIEHS).

Test [1] can be described thus: Tanguay_ZF_120hpf_BRAI_legacy: (Legacy) Oregon State University Tanguay Lab 120 Hour Post-fertilization zebrafish Assay for Brain Malformation (AID 2283641). In a few lines:
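Brain malformation in Tropical 5D zebrafish was recorded as a binary endpoint after static compound exposure from early development to 120 hpf at 28C. Activity was analysed against DMSO as negative control.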

The nature of test [2]: Tanguay_ZF_120hpf_PFIN_legacy: (Legacy) Oregon State University Tanguay Lab 120 Hour Post-fertilization zebrafish Assay for Pectoral Fin Malformation (AID 2283648).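 Further: each larva judged yes or no for fin defect by brightfield with dead larvae skipped.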 The gist of the method: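 Tropical 5D wild-type embryos, dechorionated with pronase at 4 hpf, were placed singly in wells at 6 hpf and statically exposed until 120 hpf at 28C, sealed and dark, with 0.64% (vol/vol) final DMSO; pectoral fin malformation scored present/absent.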

A short description of test [3]: Tanguay_ZF_120hpf_CFIN_legacy: (Legacy) Oregon State University Tanguay Lab 120 Hour Post-fertilization zebrafish Assay for Caudal Fin Malformation (AID 2283649). In a few lines: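 Embryos were collected from Tropical 5D wild-type adults and dechorionated at 4 hpf. At 6 hpf each was exposed, one per well, at 0.64% DMSO and 28C. At 120 hpf fin morphology was scored; dead embryos were excluded.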

Test [4] can be described thus: Tanguay_ZF_120hpf_PIG_legacy: (Legacy) Oregon State University Tanguay Lab 120 Hour Post-fertilization zebrafish Assay for Pigmentation Malformation (AID 2283650). The gist of the method:
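Tropical 5D wild-type zebrafish embryos, dechorionated with pronase at 4 hpf, were exposed singly from 6 hpf to 120 hpf statically at 28C in sealed, dark plates with 0.64% DMSO; pigmentation scored present/absent by brightfield microscopy, fitted against DMSO.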

Test [5] can be described thus: Tanguay_ZF_120hpf_SWIM_legacy: (Legacy) Oregon State University Tanguay Lab 120 Hour Post-fertilization zebrafish Assay for Swim Bladder Malformation (AID 2283654).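 Further: swim bladder malformation in each larva scored yes or no under brightfield.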 In a few lines:
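Dechorionated Tropical 5D wild-type embryos, placed singly from 6 hpf, were statically exposed at 28C to 120 hpf with 0.64% DMSO final; swim bladder malformation was scored present/absent by brightfield microscopy, gain of signal relative to DMSO controls.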

The nature of test [6]: Tanguay_ZF_120hpf_TRUN_legacy: (Legacy) Oregon State University Tanguay Lab 120 Hour Post-fertilization zebrafish Assay for Truncated Body (AID 2283655). The gist of the method:
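5D wild-type larvae; pronase dechorionation; static exposure 6→120 hpf, 28C; DMSO 0.64% final; 5uM trimethyltin chloride positive control. Readout: presence/absence of truncated body, analyzed relative to DMSO.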

A short description of test [7]: Tanguay_ZF_120hpf_NC_legacy: (Legacy) Oregon State University Tanguay Lab 120 Hour Post-fertilization zebrafish Assay for Notochord and Tail Malformation (AID 2283656). The gist of the method:
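Dechorionated 5D zebrafish, 1/well from 6 hpf; static exposure to 120 hpf, 28C, sealed, dark; final DMSO 0.64% v/v. NC scored binary (present/absent); dead embryos not scored. Fit vs DMSO baseline, gain direction.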

The nature of test [8]: Tanguay_ZF_120hpf_TR_legacy: (Legacy) Oregon State University Tanguay Lab 120 Hour Post-fertilization zebrafish Assay for Touch Response (AID 2283667). In a few lines:
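Tropical 5D wild-type zebrafish embryos were exposed statically in sealed, foil-covered plates at 28C until 120 hpf, with 0.64% (vol/vol) final DMSO. Touch response was scored as present or absent; embryos that died were not scored.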

A short description of test [9]: CCTE_Padilla_ZF_144hpf_TERATOSCORE: (Legacy) CCTE's 144 Hour Post-fertilization zebrafish Assay Teratoscore, Padilla Lab (AID 2283679; active means hit-call score of the fitted dose curve at least 0.9, where 1 is the maximum; inactive means score below 0.9;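 on AC50: zebrafish embryos with chorions exposed by immersion from 6-8 hpf to 5 dpf with daily renewal; teratogenicity score from eye scoring of death hatching and malformations at 144 hpf; higher score means more developmental defects relative to DMSO baseline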). In a few lines:
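Larvae scored by eye at 144 hpf for death, hatching and malformations after a day in clean Hanks'. Before that, daily-renewed exposure at 80 uM (0.4% DMSO, 26C) from roughly 6-8 hpf through 5 dpf, 4 embryos per chemical.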

For test [10], the system named is Thyroperoxidase (TPO), gene 54314. The experiment in a line: CCTE_Simmons_AUR_rTPO: CCTE's Amplex UltraRed Assay for Thyroperoxidase (TPO) Inhibition, Simmons Lab (AID 2283662).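 Further: potency for loss of signal meaning inhibition of peroxidase activity.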 In a few lines: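 Rat thyroid microsomes (5 ug protein) with 25 uM Amplex UltraRed and 300 uM H2O2 in 200 mM phosphate buffer, 30 min at 37C in dark; fluorescence 544/590 nm. Eight concentrations, 5 nM–87.5 uM final, 0.5% DMSO, triplicate biological replicates.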

Test [11] can be described thus: CCTE_Simmons_CellTiterGLO_HEK293T: Viability Assessment in CCTE's Assays for Thyroperoxidase (TPO) Inhibition, Simmons Lab (AID 2283665).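 Further: cells exposed to compound for 24 h before readout; actives reduce ATP signal below DMSO vehicle meaning cytotoxicity.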 In a few lines: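 Cytotoxicity counter-screen: human HEK293T cells in low-serum (1% FBS) medium receive test chemical, 5 nM to 87.5 uM final, for 24 h; ATP is quantified by luciferase luminescence.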
(ATP-based viability assays read luminescence as a measure of living cells.)

A short description of test [12]: STM_H9_CystineISnorm_perc: Stemina devTOX quickPredict H9 human embryonic stem cell (hESC)-based Assay for Cystine (CYSS) Metabolite Biomarker, Normalized (AID 2283713; active means hit-call score of the fitted dose curve at least 0.9, where 1 is the maximum; inactive means score below 0.9). The gist of the method: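 Secreted cystine was measured by UPLC-HRMS in H9 hESC medium after 72h compound exposure with 24-hourly replenishment. Values are standard-normalized areas relative to 0.1% DMSO.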

Test [13] can be described thus: STM_H9_OrnCyssISnorm_ratio: Stemina devTOX quickPredict H9 human embryonic stem cell (hESC)-based Assay for Ornithine (ORN):Cystine (CYSS) Ratio (AID 2283714). The gist of the method: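 Undifferentiated H9 hESCs were exposed to compound for 72h with media and chemical replaced every 24h. Final 24-h conditioned media were deproteinized and analysed by UPLC-HRMS. ORN and CYSS peak areas were normalized to C13 internal standards and the ratio taken versus 0.1% DMSO.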

Read-out in test [14]: kallikrein-3 (KLK3), KLK3 (gene 354)
The experiment in a line: LTEA_HepaRG_KLK3: Life Technologies and Expression Analysis (LTEA) Assay for kallikrein-3 (KLK3) using HepaRG (AID 2283652; active means hit-call score of the fitted dose curve at least 0.9, where 1 is the maximum; inactive means score below 0.9). Conditions: mRNA level, 48 h; actives raise or lower the signal. In a few lines: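 Differentiated human HepaRG cells in serum-free induction medium exposed 48 h in duplicate, eight-point half-log series from 100 uM in 0.5% DMSO. KLK3 mRNA by qRT-PCR, normalised to ACTB, GAPDH, POLR2A; bidirectional fit versus DMSO.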

Read-out in test [15]: solute carrier (SLC22A6), SLC22A6 (gene 9356)
Briefly: LTEA_HepaRG_SLC22A6: Life Technologies and Expression Analysis (LTEA) Assay for solute carrier (SLC22A6) using HepaRG (AID 2283653; active means hit-call score of the fitted dose curve at least 0.9, where 1 is the maximum; inactive means score below 0.9). The settings on record: mRNA level, 48 h; actives raise or lower the signal. In a few lines:
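This endpoint tracks SLC22A6 mRNA induction or suppression in human HepaRG cultures after 48 h dosing, concentrations reaching 100 uM. Values derive from bidirectional fitting against DMSO controls.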

Read-out in test [16]: solute carrier (SLC10A1), SLC10A1 (gene 6554)
Briefly: LTEA_HepaRG_SLC10A1: Life Technologies and Expression Analysis (LTEA) Assay for solute carrier (SLC10A1) using HepaRG (AID 2283657; active means hit-call score of the fitted dose curve at least 0.9, where 1 is the maximum; inactive means score below 0.9). The settings on record: mRNA level, 48 h; actives raise or lower the signal. In a few lines: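 Differentiated HepaRG cells were plated 48 h, then exposed in serum-free induction medium for 48 h to 8 concentrations (top 100 uM, half-log steps, 0.5% DMSO). SLC10A1 mRNA was quantified by qRT-PCR normalized to ACTB, GAPDH, POLR2A; bidirectional fit versus DMSO.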

Read-out in test [17]: matrix metalloproteinase-1 (MMP1), MMP1 (gene 4312)
The experiment in a line: LTEA_HepaRG_MMP1: Life Technologies and Expression Analysis (LTEA) Assay for matrix metalloproteinase-1 (MMP1) using HepaRG (AID 2283658; active means hit-call score of the fitted dose curve at least 0.9, where 1 is the maximum; inactive means score below 0.9). The settings on record: mRNA level, 48 h; actives raise or lower the signal. In a few lines: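 Bidirectional concentration-response fitting relative to 0.5% DMSO gives the endpoint, derived from MMP1 mRNA levels (qRT-PCR) in human HepaRG cells treated 48 h with chemicals up to 100 uM.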

Read-out in test [18]: Cytochrome P450 (CYP24A1_1), CYP24A1 (gene 1591)
The experiment in a line: LTEA_HepaRG_CYP24A1_1: Life Technologies and Expression Analysis (LTEA) Assay for Cytochrome P450 (CYP24A1_1) using HepaRG (AID 2283671; active means hit-call score of the fitted dose curve at least 0.9, where 1 is the maximum; inactive means score below 0.9). The settings on record: mRNA level, 48 h; actives raise or lower the signal. The gist of the method: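 HepaRG, 48 h exposure, 8-pt half-log series from 100 uM in 0.5% DMSO, duplicates. Readout: TaqMan qRT-PCR of CYP24A1 mRNA, housekeeping-normalized (ACTB/GAPDH/POLR2A). Bidirectional curve fit vs DMSO baseline.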

Inconclusive results are not listed. Calls of active or inactive are those of the source. How the source made its calls, unless noted: active means hit-call score of the fitted dose curve at least 0.9, where 1 is the maximum; inconclusive means response in the unintended direction; inactive means score below 0.9.

`OCCC(F)(F)C(F)(F)C(F)(F)C(F)(F)C(F)(F)C(F)(F)C(F)(F)C(F)(F)F`: the result in test [1], in test [2], in [3], in [4], in test [5] and in [6] was inactive. For the same compound, the compound was called inactive in [7], in test [8] and in test [9].
For the compound `CC(C)(C)c1cccc(C(C)(C)C)c1O`, the call in [1], in test [4], in test [5] and in test [7] was inactive. Further, the figures for the AC50 in test [10], in [11] and in test [9] were 2.68 µM (active), 10.2 µM (active) and 97.8 µM (active), respectively.
For `C[C@@H]1C[C@H]2[C@@H]3CCC4=CC(=O)C=C[C@]4(C)[C@@]3(F)[C@@H](O)C[C@]2(C)[C@@]1(O)C(=O)COP(=O)(O)O`, the result in test [1], in [2], in test [3], in test [4], in [5] and in test [6] was inactive. The compound was classed as inactive in test [7], in [8], in test [9], in [12] and in test [13].
Turning to `CCCCCCC(=O)O`, the call in test [1], in [2], in [3], in [4], in test [5] and in test [7] was inactive. Moreover, the call in [8] was inactive.
On to `Cc1cc(CCN2CCN(c3nsc4ccccc34)CC2)cc2c1NC(=O)CC2(C)C`, for which the AC50 – broadly, the midpoint of the concentration-response curve, whichever way the signal moves – in [1] is 5.16 µM (active); in [2], 5.62 µM (active); in [3] it was 6.48 µM (active); in [4] it was 6.31 µM (active); in test [5] it was 3.82 µM (active); in test [6], 3.08 µM (active). Besides, the AC50 in [7] is 4.88 µM (active); in test [8], 6.3 µM (active); in [9], 1.64 µM (active); in [12], 8.41 µM (active); in test [13], 7.94 µM (active).
Consider `ClC1=C(Cl)C(Cl)(Cl)C(Cl)=C1Cl`, for which the compound was classed as inactive in test [1], in test [3], in test [4], in [14], in test [15] and in test [6]. Besides, the outcome in test [7], in test [16], in test [17] and in test [18] was inactive. Besides, the AC50 in [9] is 4.87 µM (active).
For `CN(C)C=O`, the call in test [1], in test [2], in test [3], in test [4], in test [5] and in test [6] was inactive. In addition, the result in test [8] and in [12] was inactive.
`OC1CCC(C2CCCCC2)CC1` (configuration not stated): the compound was classed as inactive in test [1], in test [2], in [3], in test [4], in test [5] and in test [6]. Also, the result in test [8] was inactive. Besides, the AC50 in test [9] was 87.6 µM (active).
